PP5 primary: inhibitors of human protein phosphatase 5 (PP5); P53041; purified PP5c, OMFP substrate fluorescence; inhibition, % at 6.7 µM; 320,000 compounds, 0.18% hits; AID 1987;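 active = inhibition above the campaign's mean inhibition across all tested compounds plus 3 SD, cut at about 9.5% in these data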
Mdm2 MdmX PPI: human Mdm2/MdmX binding inhibition; O15151+Q00987; SaOS-2 split-luciferase Mdm2/MdmX complementation, luminescence; inhibition, % at 8 µM; 330,000 compounds, 3% hits; AID 485346;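 active = inhibition of at least 50% at 8 µM in the primary screen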
Beta cell apopt: blocks beta cell apoptosis; INS-1E cytokine-induced death, ATP luminescence, 48 h; percent of positive-control rescue, neutral wells zero; protection from apoptosis, % (no concentration beside the values); AID 435005; 300,000 compounds, 0.8% hits;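 active = Every replicate reaches about 75%, or at least half do and their mean reaches it too, limit read from the data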;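 note: higher means more ATP so stronger rescue from cytokine killing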
PP1 inh: blocks human PP1-alpha phosphatase, a PP5 counter-screen; 320,000 compounds, 0.9% hits; P62136; inhibition, % at 6.7 µM; purified PP1alpha, OMFP fluorescence;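 active = inhibition above the mean inhibition of all tested compounds plus 3 SD, computed separately for each screening campaign, cut at about 15% in these data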
Calb FLC: affects C. albicans growth with fluconazole. C. albicans CaCi-2 (fluconazole-resistant clinical isolate) + fluconazole, Alamar Blue growth, 48 h. growth inhibition, % (concentration not given with the values). 300,000 compounds, 0.57% hits;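 active = growth inhibition above about 58% in most replicates, limit read from the data, passing the limit was not always enough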;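 note: all wells also contain fluconazole at 8 µg/ml as a sub-toxic cotreatment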
CSC inhib: cancer stem cell inhibition | cancer stem cell-like cells viability, luminescence | inhibition, % at 7.5 µM | 300,000 compounds, 1.1% hits | AID 2717; in the data active = inhibition above about 75%; tested in HMLE shEcad cells
Mdm2 MdmX conf: human Mdm2/MdmX binding inhibition, confirmed | shares compounds with Mdm2 MdmX PPI | luminescent assay | inhibition, % at 8 µM | 10,000 compounds, 55% hits; in the data active = inhibition above about 40%
FLuc counter: inhibits full-length luciferase, flagging false Mdm2/MdmX hits; 6,200 compounds, 77% hits; SaOS-2 full-length luciferase counterscreen, luminescence; inhibition, % at 8 µM; shares compounds with Mdm2 MdmX PPI;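 active = mean inhibition at 8 µM reaching about 37%, which flags the compound as non-specific, limit read from the data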;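 note: p53-null SaOS-2 cells with luciferase driven by a doxycycline-inducible promoter; compound on cells about two nights before reading with doxycycline added after day one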
A number is an active result. An excerpt weighted towards active compounds, which were near 4.9% of everything screened.

For Oc1ccc(Cl)cc1CNc1cccc2cccnc12 the results were PP5 primary inactive, Mdm2 MdmX PPI inactive, Beta cell apopt inactive, PP1 inh inactive, Calb FLC inactive and CSC inhib inactive.
CCOC(=O)c1nnn2c1nc(Nc1cccc(C(F)(F)F)c1)c1ccccc12 was read as PP5 primary inactive, Mdm2 MdmX PPI 82, Beta cell apopt inactive, PP1 inh inactive, Calb FLC inactive, CSC inhib inactive and Mdm2 MdmX conf inactive.
COC(=O)[C@@]12CCCCN1[C@H](c1ccc(-c3ccc(F)cc3)c(OC)c1)[C@@H]1C(=O)N(C)C(=O)[C@@H]12 was read as PP5 primary inactive, Mdm2 MdmX PPI inactive, Beta cell apopt inactive, PP1 inh inactive and CSC inhib inactive.
For Cc1cc(C(=O)N/N=C/c2ccc(-c3ccc([N+](=O)[O-])cc3C)o2)n[nH]1 the results were PP5 primary inactive, Mdm2 MdmX PPI inactive, Beta cell apopt inactive, PP1 inh inactive, Calb FLC inactive and CSC inhib inactive.
`Cc1ccc(Nc2nc(N)nc(CCl)n2)cc1` gave PP5 primary inactive, Mdm2 MdmX PPI 83.4, Beta cell apopt inactive, PP1 inh inactive, Calb FLC inactive, CSC inhib inactive, Mdm2 MdmX conf 79.3 and FLuc counter 59.1.
`Cc1ccc(S(=O)(=O)CCC(=O)Nc2nc(-c3ccncc3)cs2)cc1` gave PP5 primary inactive, Mdm2 MdmX PPI 88, Beta cell apopt inactive, PP1 inh inactive, Calb FLC inconclusive, CSC inhib inactive, Mdm2 MdmX conf 58 and FLuc counter 37.
`O=C(c1ccccc1)c1cc([N+](=O)[O-])ccc1N1CCOCC1` gave PP5 primary inactive, Mdm2 MdmX PPI inactive, PP1 inh inactive and Calb FLC inactive.
CCOc1cccc(C(=O)Nc2cccc(-c3nnc(-c4ccccc4)o3)c2)c1 was read as PP5 primary inactive, Mdm2 MdmX PPI 51, PP1 inh inactive, Calb FLC inactive and Mdm2 MdmX conf inactive.
`CC1=CC(C)(C)Nc2ccc(OC(=O)CCN3C(=O)c4ccccc4C3=O)cc21` gave PP5 primary inactive, Mdm2 MdmX PPI 101, Beta cell apopt inactive, PP1 inh inactive, Calb FLC inactive, CSC inhib inactive and Mdm2 MdmX conf inactive.
Screening C/C(=N\NC(=O)c1ccccc1O)C1C(=O)c2ccccc2C1=O returned PP5 primary inactive, Mdm2 MdmX PPI inactive, Beta cell apopt inactive, PP1 inh inactive, Calb FLC inactive and CSC inhib inactive.
`Cc1ccc(C(=O)N2CCN(c3ncnc4c3cnn4-c3ccccc3)CC2)cc1` gave PP5 primary inactive, Mdm2 MdmX PPI 82, Beta cell apopt inactive, PP1 inh inactive, Calb FLC inactive, CSC inhib inactive, Mdm2 MdmX conf 58 and FLuc counter 68.
CCN(CC)c1cc(C)c2cc(NC(=O)c3ccc(Br)o3)ccc2n1 was read as PP5 primary inactive, Mdm2 MdmX PPI inactive, Beta cell apopt inactive, PP1 inh inactive, Calb FLC inactive and CSC inhib inactive.
For Cc1ccccc1OCC(O)Cn1c(=N)n(Cc2ccccc2)c2ccccc21 (stereo not drawn) the results were PP5 primary inactive, Mdm2 MdmX PPI 97, Beta cell apopt inactive, PP1 inh inactive, Calb FLC inactive, CSC inhib inconclusive, Mdm2 MdmX conf 96 and FLuc counter inactive.
For CCN1C(=O)/C(=C2/Sc3ccc(OC)cc3N2C)SC1=Nc1cccc(O)c1 the results were PP5 primary inactive, Mdm2 MdmX PPI 96.9, Beta cell apopt inactive, PP1 inh inactive, Calb FLC inactive, CSC inhib inactive and Mdm2 MdmX conf inactive.
For COc1ccc(C(C(=O)NCC2CCCO2)N(Cc2cccs2)C(=O)c2snc(C(N)=O)c2N)cc1 (stereo not drawn) the results were PP5 primary inactive, Mdm2 MdmX PPI 52, Beta cell apopt inactive, PP1 inh inactive, Calb FLC inactive, CSC inhib inactive, Mdm2 MdmX conf 49 and FLuc counter 88.
O=C1CC(c2ccc3c(c2)OCO3)Sc2nc3ccccc3n21 (stereo not drawn) was read as PP5 primary inactive, Mdm2 MdmX PPI 54, Beta cell apopt inactive, PP1 inh inactive, Calb FLC inactive, CSC inhib inactive, Mdm2 MdmX conf 67 and FLuc counter 169.
For CCCCCc1nc2c(c(=O)c3ccccc3n2C)c(=O)n1Cc1ccc(OC)cc1 the results were PP5 primary inactive, Mdm2 MdmX PPI 51, Beta cell apopt inactive, PP1 inh inactive, Calb FLC inactive, CSC inhib inactive and Mdm2 MdmX conf inactive.
`O=C(Nc1ccc(N2CCCCC2)cc1)c1ccccn1` gave PP5 primary inactive, Mdm2 MdmX PPI 81, Beta cell apopt inactive, PP1 inh inactive, Calb FLC inactive, CSC inhib inactive, Mdm2 MdmX conf 84 and FLuc counter inactive.
`O=C(CSc1nnnn1-c1cccc(Cl)c1)Nc1ccc2c(c1)CCC2` gave PP5 primary inactive, Mdm2 MdmX PPI 71, Beta cell apopt inactive, PP1 inh inactive, Calb FLC inactive, CSC inhib inactive, Mdm2 MdmX conf inactive and FLuc counter 60.
Screening O=C1C=CC(=C(c2ccc(O)cc2)c2ccc(O)cc2)C=C1 returned PP5 primary inactive, Mdm2 MdmX PPI 91, Beta cell apopt inactive, PP1 inh inactive, Mdm2 MdmX conf 70 and FLuc counter 45.
COc1ccc(-n2ncc3c(N4CCN(Cc5ccccc5)CC4)ncnc32)cc1 was read as PP5 primary inactive, Mdm2 MdmX PPI 85, Beta cell apopt inactive, PP1 inh inactive, Calb FLC inactive, CSC inhib inactive, Mdm2 MdmX conf 64 and FLuc counter 77.
CCOc1ccc(NC(=O)c2ccc3c(c2)OCCO3)cc1S(=O)(=O)N(CC)CC was read as PP5 primary inactive, Mdm2 MdmX PPI inactive, Beta cell apopt inactive, PP1 inh inactive and CSC inhib inactive.
Screening COC(=O)c1ccc(COC(=O)C(CCSC)NC(=O)COc2ccccc2)cc1 (stereo not drawn) returned PP5 primary inactive, Mdm2 MdmX PPI inactive, PP1 inh inactive, Calb FLC inactive and CSC inhib inactive.
`C=CC[C@H](CC(=O)N(CCO)Cc1ccccc1)C(=O)NC[C@H](OC(=O)[C@@H](CC=C)Cc1ccc(F)cc1)c1ccccc1` gave Mdm2 MdmX PPI 71, Beta cell apopt inactive, CSC inhib inactive and Mdm2 MdmX conf inactive.
`N#Cc1ccccc1OCC(=O)NNC(=O)CCNC(=O)c1ccccc1` gave Mdm2 MdmX PPI inactive, Beta cell apopt inactive and CSC inhib inactive.
Screening Cc1cc(NC(=O)CSc2nnc(-c3ccccc3)c(-c3ccccc3)n2)no1 returned PP5 primary inactive, Mdm2 MdmX PPI 53, Beta cell apopt inactive, PP1 inh inactive, Calb FLC inactive, CSC inhib inactive, Mdm2 MdmX conf 56 and FLuc counter 47.

Screening data (PubChem BioAssay)
